“And” between values parts separate entries of the source, which are not always exact repeats. Equal entries are not always repeated. Inconclusive results are not listed. Where a call stands in place of a potency, no number is given. A number with no mark means an inactive call. The source made the active and inactive calls. Calls come from the whole dose curve; as a rule, active = well fitted cell-killing curve with a large enough effect in the repeat runs; inconclusive = weak or mixed curves, or effect the other way; inactive = no such curve, though single readings can be large or run the other way.
Potency is the fitted concentration of half-maximal effect.

The assay in a line: qHTS assay for small molecule activators of the heat shock response signaling pathway - cell viability counter screen (AID 743209). Note: nearly all actives have a fitted effect of over 50% in size. The note with it: HSE-bla HeLa viability, CellTiter-Glo luminescence, 5 h; series mostly up to 62.6 µM. From the text:
U.S. Tox21 Program National Center for Advancing Translational Sciences [NCATS] NIH Chemical Genomics Center [NCGC] U.S. Environmental Protection Agency [EPA] National Institutes of Environmental Health Sciences [NIEHS] National Toxicology Program [NTP] U.S. Food and Drug Administration [FDA] Tox21 Assay Overview: Various chemicals, environmental and physiological stress conditions may lead to the activation of heat shock response/ unfolded protein response (HSR/UPR). There are three heat shock transcription factors (HSFs) (HSF-1, -2, and -4) mediating transcriptional regulation of the human HSR. To identify the compounds that activate HSR signaling, HSE-bla HeLa cell line (Invitrogen, Carlsbad, CA, USA) containing a beta-lactamase reporter gene under the control of the heat shock response elements was used to screen Tox21 10K compound library. The cytotoxicity of the Tox21 compound library against the HSE-bla HeLa cell line was tested in parallel by measuring the cell viability using CellTiter-Glo assay (Promega, Madison, WI) in the same wells.
Tox21 Assay Protocol Summary: The CellSensor HSE-bla HeLa cells (Invitrogen, Carlsbad, CA, USA) were dispensed at 1500 cells/6uL/well into 1536-well black wall/clear bottom plates using a Multidrop combi (Thermo Fisher Scientific, Waltham, MA) dispenser. After the assay plates were incubated at 37 C and 5% CO2 overnight, 23 nL of compounds dissolved in DMSO, positive controls or DMSO only was transferred to the assay plate by a Pintool station (Kalypsys, San Diego, CA). The plates were incubated at 37 C for 5 h. After 1 uL of LiveBLAzerTM B/G FRET substrate was added using a Flying Reagent Dispenser (FRD, Beckman Coulter, Indianapolis, IN, USA), the plates were incubated at room temperature for 2.5 h, and fluorescence intensity was measured by an Envision plate reader (PerkinElmer, Shelton, CT). For cell viability readout that measures cytotoxicity, 3 ul/well of CellTiter-Glo reagent was added into the assay plates using a FRD. After 30 min incubation at room temperature, the luminescence intensity in the plates was measured using a ViewLux (PerkinElmer) plate reader.
Background: Quantitative high-throughput screening tests each substance at several concentrations.
As to `O=c1[nH]c2cc(Cl)ccc2n1C1CCNCC1`, the Potency result is “inactive”.

In the case of `[Cl-].[Cl-].[Cl-].[Yb+3]`, the Potency result was “inactive”.

With `CN`, the Potency entry was “inactive”.

On to `CO/N=C(\C(=O)OC)c1ccccc1CO/N=C(\C)c1cccc(C(F)(F)F)c1`, for which the Potency result was “inactive”.

`Cc1cnc2c(C(=O)O)c(Cl)ccc2c1`: the Potency result is “inactive”.

With `CCCCCCC[CH2][Sn]([Cl])([Cl])[CH2]CCCCCCC`, the Potency is 30.9 µM (active).

In the case of `C[N+]1(C)[C@@H]2CC[C@H]1CC(OC(=O)C(CO)c1ccccc1)C2` (stereo not given in full), the Potency result is “inactive”.

As to `CC(=O)[O-].CC(=O)[O-].CC(=O)[O-].[Sb+3]`, the activity change, negative = cytotoxicity is 4.7% [at 5.95 µM].

As for `Cc1ccc(C)c2ccccc12`, the Potency result was “inactive”.

As to `CC(C)C(Br)C(=O)NC(N)=O` (stereo not given), the Potency entry is “inactive”.

As to `C[C@H]1[C@H](c2ccc(Cl)cc2)SC(=O)N1C(=O)NC1CCCCC1`, the Potency entry is “inactive”.

Take `CC(C)N(C(=O)SC/C(Cl)=C/Cl)C(C)C`: the Potency entry was “inactive”.

For `[Cl-].[Cl-].[Sn+2]`, the Potency entry was “inactive”.

On to `O.O.O.O.O.O.O=S(=O)([O-])[O-].[Ni+2]`, for which the Potency entry is “inactive”.

As for `O=C(NC(=O)c1ccccc1Cl)Nc1ccc(OC(F)(F)F)cc1`, the Potency entry was “inactive”.

As for `CCCCON=O`, the Potency result is “inactive”.

For `FC(F)C(F)(F)OCC(Cn1cncn1)c1ccc(Cl)cc1Cl` (stereo not given), the Potency result was “inactive”.

Turning to `CNN`, the Potency result was “inactive”.

In the case of `Clc1ccc(C2(Cn3cncn3)OCCO2)c(Cl)c1`, the Potency result was “inactive”.

Regarding `CC(C)=CC1C(C(=O)OC(C#N)c2cccc(Oc3ccccc3)c2)C1(C)C` (stereo not given), the Potency result is “inactive”.

Regarding `Oc1ccc2[nH]cc(CCCCN3CC=C(c4ccccc4)CC3)c2c1`, the Potency entry was “inactive”.

Take `CCCCN(CCCC)C(=S)[S-].CCCCN(CCCC)C(=S)[S-].[Ni+2]`: the Potency entry was “inactive”.

Turning to `CCN(CC)Cc1nccn1-c1ccc([N+](=O)[O-])cc1C(=O)c1ccccc1Cl`, the Potency entry is “inactive”.

As to `CCCCCCCc1ccc(O)cc1`, the Potency entry is “inactive”.

Consider `C[C@]12CC[C@H]3[C@@H](CCC4=CC(=O)CC[C@@H]43)[C@@H]1CC[C@@H]2OC(=O)CCc1ccco1`, for which the Potency was 13.3 µM (active).

For the molecule `Cc1nn(-c2cc(NS(C)(=O)=O)c(Cl)cc2Cl)c(=O)n1C(F)F`, the Potency result is “inactive”.

In the case of `Nc1ccccc1-c1ccccc1`, the Potency result was “inactive”.

As for `CCN(CC)CCc1c[nH]c2ccccc12`, the Potency result is “inactive”.

Consider `COc1ccc2[nH]cc(CCN(C(C)C)C(C)C)c2c1`, for which the Potency entry is “inactive”.

For `O=c1[nH]c(Cl)c(Cl)cc1Cl`, the Potency entry was “inactive”.

As for `Cc1ccc([N+](=O)[O-])[c]2c1[O][Hg]2`, the Potency was 5.31 µM (active).

Regarding `[O]=[Cr](=[O])([OH])[O][Cr](=[O])(=[O])[OH]`, the Potency was 39.3 µM (active) and 43.6 µM (active).

Turning to `Cc1cccc(Cc2cnc[nH]2)c1C`, the Potency entry was “inactive”.

Consider `CNC(=O)CSP(=O)(OC)OC`, for which the Potency entry is “inactive”.

`CCN1CCC2(CC1)COc1cc3c(cc12)N(C(=O)c1ccc(-c2ccc(-c4nnc(C)o4)cc2C)cc1)CC3`: the Potency is 45.2 µM (active).

As to `C=CC(=C)C`, the Potency entry was “inactive”.

Regarding `CCC(C)c1cccc(C(C)CC)c1O` (stereo not given), the Potency result is “inactive”.

On to `O=[N+]([O-])c1ccc(Cl)c(Cl)c1Cl`, for which the Potency result was “inactive”.

On to `CCC(C)Nc1c([N+](=O)[O-])cc(C(C)(C)C)cc1[N+](=O)[O-]` (stereo not given), for which the Potency result is “inactive”.

In the case of `COCCC#N`, the Potency entry was “inactive”.

Values taken from PubChem BioAssay (Tox21).
